Source: PubChem
Sampled rows, rich in hits. Any-hit rate of the full collection: about 3.6%.
NRP1-CendR mod – modulators of CendR peptide binding to human neuropilin-1. FAM-RPARPAR peptide binding to NRP-1, fluorescence polarization. hit rate 0.85% among 360,000. O14786. AID 602438. inhibition, % at 25 µM;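 active = inhibition or corrected inhibition above about 18%, plus a signal ratio from 0.5 to 1.5, limit read from the data, passing the limit was not always enough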
Myeloid diff 2 – compounds promoting myeloid differentiation; ER-HoxA9 myeloid progenitors, lysozyme-GFP differentiation, flow cytometry; calls only at 10 µM; hit rate 1% among 360,000;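 active = normalized GFP-positive differentiation at or above the plate's own cutoff, the solvent-only control mean plus 3 SD; inconclusive = no clear call, values can overlap the other calls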;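 note: cells exposed to compound for four days before flow analysis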
CRFR2-BP antag – antagonists of CRF-binding protein/CRF-R2 receptor complex; HEK293 CRF-R2/CRF-BP, CRF-induced calcium fluorescence; inhibition, % at 11.8 µM; hit rate 0.59% among 350,000;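 active = inhibition of the ligand-induced calcium signal above about 50% at the single tested concentration, limit read from the data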
NadD block – blocks S. aureus nicotinate mononucleotide adenylyltransferase; inhibition, % at 20 µM; hit rate 0.78% among 360,000; purified NadD enzyme, colorimetric absorbance read-out; in the data active = inhibition above about 26%
FAS TE block – FAS thioesterase (human) inhibition; recombinant FAS-TE, OMFH fluorogenic substrate, fluorescence endpoint; inhibition, % at 15 µM; hit rate 0.67% among 360,000;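 active = compounds whose normalised, plate-corrected inhibition of enzyme fluorescence in the single-dose primary screen is 50% or more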
Of the large screens only hits and unclear results are named; the others gave an inactive call.

O=C1NC(=O)/C(=C\c2ccc(N3CCOCC3)o2)N1	none
CCOC1=C2CN(S(=O)(=O)c3ccc(C)cc3)C(c3ccc(C)cc3)CC2N(S(=O)(=O)c2ccc(C)cc2)C(c2ccccc2)C1 (stereo not drawn)	none (no result: CRFR2-BP antag, NadD block, FAS TE block)
COc1ccc2c(c1)c(C)cc[n+]2Cc1ccccc1	Myeloid diff 2 active
Cc1ccc(C)c(OCC(=O)OCc2csc(CC(=O)Nc3ccccc3C)n2)c1	none
COC(=O)c1ccc(Sc2ccc(Cl)cc2)c(N)c1	CRFR2-BP antag 73
COc1ccccc1[C@H]1C(c2cccc(Cl)c2)=NN(c2ccccc2)[C@@H]1CO	none
COc1cccc(C2=NOC(C(=O)NC3CCCCC3)C2)c1 (stereo not drawn)	none
CCOC(=O)C(NCc1ccccn1)(NC(=O)c1cccnc1)C(F)(F)F (stereo not drawn)	CRFR2-BP antag 61.0
Cc1[nH]n(-c2ccccc2)c(=O)c1C(=O)c1ccccc1	none
Cc1ccc(C(=O)N2CCN(C34CC5CC(CC(C5)C3)C4)CC2)o1	NRP1-CendR mod 24.8
O=c1cc(CO)oc(C(Nc2ccccn2)c2ccccc2Cl)c1O (stereo not drawn)	NRP1-CendR mod 26
CCOc1ccc(Nc2nc3c(C)cccc3cc2C#N)cc1	Myeloid diff 2 active
Cc1ccc(N=C(N)N=C(N)N)cc1	Myeloid diff 2 active
COCCCNC(=O)COc1ccc(S(=O)(=O)NCc2ccccc2)cc1Cl	none
CC(=O)NC(c1cccc(F)c1)c1nc(-c2cccc(C(F)(F)F)c2)cs1 (stereo not drawn)	NRP1-CendR mod 25 (no result: CRFR2-BP antag)
CCCCn1c(CCCNC(=O)c2ccco2)nc2ccccc21	NRP1-CendR mod 22
CCOc1ccc(S(=O)(=O)NNC(=O)c2cc3ccccc3o2)cc1	NRP1-CendR mod 43
CC(Sc1nnc(-c2cccnc2)o1)C(=O)NC1CCCC1 (stereo not drawn)	NRP1-CendR mod 22
O=C(O)CN1C(=O)/C(=C\c2cc(Br)ccc2OCc2ccc(Cl)cc2Cl)SC1=S	NadD block 36, FAS TE block 86
Cc1ccc(C(=O)N2[C@@H]3CN(C)C(=O)[C@@]2(Cc2ccccc2)[C@H]2C(=O)N(C)C(=O)[C@@H]32)cc1	none
COc1ccc2c(c1)CC/C(=C/c1ccncc1)C2=O	Myeloid diff 2 active
O=C1NC[C@H](CCCCN2CCN(CCC3CCCCC3)C(=O)C2=O)N(CCc2ccccc2)C1=O	none (no result: CRFR2-BP antag)
Cc1noc(C)c1-c1ccc(C(=O)Nc2ccc(C(C)C)cc2)c2occc12	Myeloid diff 2 inconclusive (no result: CRFR2-BP antag)
O=C(CN(CC1CCCO1)C(=O)CNS(=O)(=O)c1ccc(Cl)cc1)NCC1CCCO1 (stereo not drawn)	NRP1-CendR mod 30
CCOC(=O)c1cnc2ccc(C)cc2c1NCCO	NRP1-CendR mod 26.7
CC(=O)N(c1ccccc1)c1ccc([N+](=O)[O-])cc1[N+](=O)[O-]	Myeloid diff 2 active
NC(=O)C1CCN(S(=O)(=O)c2ccccc2[N+](=O)[O-])CC1	none
O=C(Nc1nnc(SCc2ccc(F)cc2)s1)c1ccccn1	Myeloid diff 2 inconclusive
Cc1cccc2sc(NC(=O)Cn3cccc3)nc12	Myeloid diff 2 active
O=C(CN1CCN(Cc2ccc(Cl)cc2)CC1)N1CCc2ccccc21	none
COc1cc(Cl)c(C)cc1NC(=O)CN1CCN(C(=O)c2cccs2)CC1	none
Cc1cccc(NC(=O)c2sc3nc4c(c(-c5cccs5)c3c2N)CN(C)CC4)c1	Myeloid diff 2 active
O=C1C=C(c2ccc(Cl)nc2)C[C@@H](c2ccc3c(c2)OCO3)C1	none
COCOCCn1cc(CN2CCS(=O)(=O)N(Cc3ccc(-c4cccc(N(C)C)c4)cc3)C(C(C)C)C2=O)nn1 (stereo not drawn)	none
COC(=O)Oc1ccc(/C=N/NC(=O)CN(c2ccccc2Br)S(C)(=O)=O)cc1OC	NRP1-CendR mod 23
CCN1C(=NCCc2ccccn2)N[C@@H](c2cccc(C(F)(F)F)c2)C(C(=O)OC)=C1C	NRP1-CendR mod 20.7
COc1ccccc1[C@@H]1C(c2cccc(Cl)c2)=NN(c2ccccc2)[C@H]1C(=O)N1CCOC1=O	FAS TE block 91.0
COc1ccccc1COCC(O)CN1CCN(S(=O)(=O)c2cccc(F)c2)CC1 (stereo not drawn)	none
COC(=O)[C@@]12C[C@@H](CC(=O)NCC34CC5CC(CC(C5)C3)C4)C(=O)N(CCc3ccc(OC)c(OC)c3)C1=CCC(C)(C)C2	none (no result: CRFR2-BP antag, NadD block, FAS TE block)
CCOc1ccc2nc(NC(=O)c3ccc(OCC4CCCO4)cc3)sc2c1 (stereo not drawn)	Myeloid diff 2 active
O=C(Nc1ccccc1OC(F)F)c1ccc(N2CCCC2=O)cc1	none
NS(=O)(=O)c1ccc(CNC(=O)C2(c3ccc(Cl)cc3)CC2)cc1	none
CCOC(=O)c1c(C)oc2c1c(C=NCCO)c(O)c1ccccc12	NRP1-CendR mod 35
COc1cc(CNc2ncnc3c2ncn3[C@H]2CN(Cc3ccc(Cl)cc3)C[C@@H](CO)O2)cc(OC)c1OC	none (no result: CRFR2-BP antag)
CC(C)(C)OC(=O)[C@H](Cc1ccccc1)NC(=O)c1nc[nH]c1C(=O)NC1CCNCC1	none
CCCC1NC(=O)c2cccnc2-n2c1nc1ccc(OC)cc1c2=O (stereo not drawn)	none
COc1cc(/C=N/N=C2/C(=O)Nc3ccccc32)cc(OC)c1O	NRP1-CendR mod 25
COc1ccc([N+](=O)[O-])cc1NC(=O)CCN1CCOCC1	none
CCOc1nc(-c2ccccc2)c2cc(C)ccc2n1	NRP1-CendR mod 20
OC[C@@H]1CN(Cc2cccs2)C[C@H](n2cnc3c(N4CCCC4)ncnc32)O1	none (no result: CRFR2-BP antag)
O=C(NC1(C(F)(F)F)NC(=O)N(Cc2ccccc2)C1=O)c1cccnc1 (stereo not drawn)	NRP1-CendR mod 41
COc1ccccc1/C=C1\S/C(=N/NC(=O)c2cccc(Br)c2)NC1=O	NadD block 38
Cc1nc(SCc2c(F)cccc2Cl)c2c(=O)n(C)c(=O)n(C)c2n1	Myeloid diff 2 active
O=C(Nc1ccc(O)cc1C(=O)O)c1cccs1	none
Cn1nccc1C(=O)N1CCN(C23CC4CC(CC(C4)C2)C3)CC1	NRP1-CendR mod 30.9
COc1ccc(-c2sc3cc4c(cc3c2-c2ccc(OCCN3CCCCC3)cc2)OCO4)cc1	Myeloid diff 2 active
C=CC(=O)Nc1cccc(Oc2ccnc3[nH]ccc23)c1	NadD block 59
CCN(CC)c1nc(C#N)cc(-c2ccc(OC)cc2)n1	NRP1-CendR mod 24, Myeloid diff 2 inconclusive
CCn1c(=O)n(CC)c2cc(N3CCCC3)c(NC(=O)c3ccccc3C)cc21	NRP1-CendR mod 27
